According to the supplement of paper PMC3334620:
The full ranking holds about 33,000 sequences; the median of “E-score (-0.5 to 0.5)” is about -0.035, and the highest 2% start at about 0.34. The sample holds the highest values, similar sequences and a random draw of the others, so the mix is not that of the screen.

Molecular target: T1, Mot3 (UniProt P54785)
T1 sequence: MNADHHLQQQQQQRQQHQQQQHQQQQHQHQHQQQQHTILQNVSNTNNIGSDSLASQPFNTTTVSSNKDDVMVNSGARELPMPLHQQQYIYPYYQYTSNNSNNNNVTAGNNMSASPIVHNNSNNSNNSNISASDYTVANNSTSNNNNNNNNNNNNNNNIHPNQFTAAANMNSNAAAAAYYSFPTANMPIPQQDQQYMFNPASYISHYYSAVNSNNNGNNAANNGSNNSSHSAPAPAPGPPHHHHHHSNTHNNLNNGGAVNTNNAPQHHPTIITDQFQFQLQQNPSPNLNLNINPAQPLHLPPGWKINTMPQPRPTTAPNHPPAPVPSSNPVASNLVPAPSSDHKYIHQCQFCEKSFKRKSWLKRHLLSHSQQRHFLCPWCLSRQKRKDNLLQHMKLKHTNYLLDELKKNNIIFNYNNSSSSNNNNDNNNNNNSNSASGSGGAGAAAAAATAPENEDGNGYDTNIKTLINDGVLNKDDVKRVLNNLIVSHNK
Assay: PBM E-score (8-mer binding enrichment) (E-score (-0.5 to 0.5)); higher = stronger / more preferred TF binding
Conditions: protein concentration: 200 nM; construct: GST-full length
In short: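 PURExpress in vitro transcription/translation supplied GST-tagged yeast transcription factors, either full-length or DNA-binding domain. Applied at about 100-200 nM to universal all-10-mer Agilent arrays double-stranded by primer extension, the bound protein was detected with fluorescent anti-GST. E-scores, modified Wilcoxon-Mann-Whitney statistics, were given by the Universal PBM Analysis Suite to ungapped eight-base words pooled with their reverse complements after masliner normalisation.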

| Sequence | PBM E-score |
| --- | --- |
| TCCTCCAA | -0.0985 |
| AAGCACAG | 0.0561 |
| AACATGAT | 0.349 |
| ACGTCGCC | -0.00307 |
| GCAAGGAA | 0.211 |
| AGCATCCT | -0.268 |
| AGCACGTA | 0.136 |
| AAAAGATG | 0.11 |
| AGGGACTG | -0.226 |
| GGGCCCAC | -0.255 |
| AACCTGAG | -0.0479 |
| CCCAGGCA | 0.461 |
| CAGACCGG | -0.14 |
| TTCGCAAA | 0.0552 |
| ACACGCTG | 0.256 |
| CGTTGGCA | 0.00506 |
| CCCTTAAA | -0.00813 |
| CTATGCAA | 0.0284 |
| CGAGCCAG | -0.0469 |
| ACGTGTTA | 0.351 |
| TGTTAACA | 0.361 |
| CCGTGTAA | 0.403 |

| Sequence | PBM E-score |
| --- | --- |
| CGAATAAC | 0.0678 |
| GCTCCCCC | -0.288 |
| CGCACGGA | -0.207 |
| TGGCACAA | -0.0932 |
| AGATTACA | 0.354 |
| CAGGCAGA | 0.0294 |
| ATAAGTTA | 0.213 |
| TACATAGA | 0.357 |
| ATTGCCAG | -0.156 |
| TAGTGTAA | 0.206 |
| CGACTCTC | -0.347 |
| ATACATGG | 0.374 |
| CTTTGGCC | 0.0624 |
| ACCGAGAC | 0.0166 |
| ACCCGCAA | -0.0644 |
| CAAGGCAG | 0.0705 |
| ACACCTGG | 0.104 |
| GGGGGGAC | -0.254 |
| GGTTTTAC | 0.154 |
| ATAGGATA | 0.00177 |
| ACAAATCT | 0.103 |
| ATGAACTC | -0.14 |

| Sequence | PBM E-score |
| --- | --- |
| CAAGGAAA | 0.317 |
| CGCAGCCC | -0.265 |
| AGTAGGAT | 0.0448 |
| AAGGGGAA | -0.0624 |
| AAGGAAAT | 0.426 |
| AGTTTTCG | 0.0727 |
| GCTACCAC | -0.216 |
| ATGCGTGG | -0.214 |
| CGCAAAAC | 0.0841 |
| ACGCCCTG | -0.0695 |
| CGACTCAG | -0.219 |
| CTTGGATA | -0.039 |
| CGTACCTC | -0.144 |
| AGGTCGAA | 0.00993 |
| GGAGGAAC | 0.272 |
| ACACGGGC | 0.259 |
| ATTTAACA | 0.354 |
| TTAGGGAA | 0.0178 |
| AAGGCAAC | 0.487 |
| ACAAAAGA | 0.166 |
| CGGCCACA | -0.234 |
| GGGTAAGA | -0.146 |

| Sequence | PBM E-score |
| --- | --- |
| ACCAGGCT | -0.06 |
| GATCTAGC | -0.194 |
| GACACGAA | 0.145 |
| CAGGAACA | 0.449 |
| AGGGTCCA | -0.297 |
| AACACACA | 0.34 |
| CGCTCTTC | -0.174 |
| CGCTCAGA | 0.0235 |
| GGTGCCTA | 0.492 |
| CCTCGAGG | -0.336 |
| ATGTAAAA | 0.415 |
| AGGCACGA | 0.491 |
| AGCTACAG | -0.0877 |
| TCCAGGGA | -0.212 |
| AATAGGAT | -0.00596 |
| CATGTATC | 0.277 |
| TAAATACA | 0.366 |
| AGTCCTCC | -0.221 |
| CGGGGCTA | -0.291 |
| ATGCTGCC | -0.0402 |
